Data taken from PMC5540273 (PLoS ONE, 2017).

Legend:
Details in all cases: concentration: 1 μM, replicates: in singlicate; n = 1
DLK = tested on: T1, DLK
T1 construct: gene MAP3K12

DMPK2 = tested on: T2, DMPK2
T2 construct: gene CDC42BPG

DMPK = tested on: DMPK
DRAK1 = tested on: T3, DRAK1
T3 construct: gene STK17A

DRAK2 = tested on: T4, DRAK2
T4 construct: gene STK17B

DYRK1A = tested on: DYRK1A
DYRK1B = tested on: DYRK1B
DYRK2 = tested on: DYRK2
EGFR = tested on: EGFR
EIF2AK1 = tested on: EIF2AK1
EPHA1 = tested on: EPHA1
EPHA2 = tested on: EPHA2
EPHA3 = tested on: EPHA3
EPHA4 = tested on: EPHA4
EPHA5 = tested on: EPHA5
EPHA6 = tested on: EPHA6
EPHA7 = tested on: EPHA7
EPHA8 = tested on: EPHA8
EPHB1 = tested on: EPHB1
EPHB2 = tested on: EPHB2
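Also: KINOMEscan kinase panel screen.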

Compound	%Inh (DLK) [%]	%Inh (DMPK2) [%]	%Inh (DMPK) [%]	%Inh (DRAK1) [%]	%Inh (DRAK2) [%]	%Inh (DYRK1A) [%]	%Inh (DYRK1B) [%]	%Inh (DYRK2) [%]	%Inh (EGFR) [%]	%Inh (EIF2AK1) [%]	%Inh (EPHA1) [%]	%Inh (EPHA2) [%]	%Inh (EPHA3) [%]	%Inh (EPHA4) [%]	%Inh (EPHA5) [%]	%Inh (EPHA6) [%]	%Inh (EPHA7) [%]	%Inh (EPHA8) [%]	%Inh (EPHB1) [%]	%Inh (EPHB2) [%]
COC(=O)c1c(-c2ccccc2)c2cc(Br)ccc2c(=O)n1Cc1ccc(S(C)(=O)=O)cc1	0	5	0	3	0	20	45	44	5	13	0	22	0	33	16	45	24	23	14	21
COc1cc(Nc2nccc(N3CCC(NC(=O)C4COc5ccccc5O4)C3)n2)cc(OC)c1OC (stereo not drawn) [GSK1379761]	60	0	0	0	0	0	5	19	43	0	1	17	1	2	0	0	0	5	6	8
COc1cccc(C2=C(N(C)c3ccccc3)C(=O)NC2=O)c1 [SB-334865]	4	0	0	0	0	4	0	0	36	0	0	4	0	16	0	0	5	7	18	14
COc1ccc(-c2cc3c(C)nc(N)nc3n([C@H]3CC[C@H](OCCO)CC3)c2=O)cn1	0	0	8	16	14	0	0	0	12	8	13	0	0	12	11	11	0	0	0	0
FC(F)(F)c1ccc(-c2ncn(CCCN3CCOCC3)c2-c2ccncc2)cc1 [SB-217780]	0	1	28	15	6	6	0	25	19	10	6	5	0	12	0	7	0	0	0	0
O=C(Nc1n[nH]c2nc(-c3ccccc3)c(Cl)cc12)C1CC1 [SB-734909]	22	11	0	0	0	10	3	8	14	18	19	24	17	8	0	13	17	21	0	0
COc1cc2ncn(-c3cc(OCc4ccc(S(C)(=O)=O)cc4)c(C(N)=O)s3)c2cc1OC [GW869979]	13	10	0	0	23	22	20	1	25	7	0	0	7	0	0	0	22	17	9	9
O=C(Nc1n[nH]c2cc(-c3ccccc3F)ccc12)C1CC1 [SB-733371]	0	0	0	0	0	4	0	3	0	0	22	0	19	0	0	5	0	22	4	0
COc1cc2ncn(-c3cc(OCc4ccncc4)c(C(N)=O)s3)c2cc1OC [GSK336313]	0	12	0	0	0	13	19	23	24	0	21	0	12	0	0	0	4	0	7	0
